Many of the other results were omitted from the sample, so hits are more common in it than they were.
C_diff_growth: blocks growth of Clostridium difficile; Clostridium difficile clinical isolate growth, OD600, 24 h; stronger effect = lower value; growth activity, negative = inhibition, % at 16 µg/mL (by protocol); 86,000 tested, 0.25% active;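 active means mean growth activity at or below -80% and every replicate also at or below -80%; inconclusive means mean at or below -80% but some replicate above -80%; inactive means mean growth activity above -80%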
T_cruzi_growth-1: inhibitors of T. cruzi proliferation; inhibition, % at 8.34 µM; 77,000 tested, 5.9% active; T. cruzi beta-gal in NIH3T3, GalScreen luminescence, 90 h;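 active means mean inhibition above about 93%, with at least 55% of replicates each passing it, limit read from the data, passing the limit was not always enough; inconclusive means only one of those two conditions holds; inactive means neither condition holds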
T_cruzi_growth-2: Trypanosoma cruzi proliferation inhibition. shares compounds with T_cruzi_growth-1. T. cruzi beta-gal in NIH3T3, GalScreen luminescence, 90 h. inhibition, % at 8.35 µM. 5,600 tested, 72% active. AID 651739;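 active means mean replicate inhibition above about 95% and at least 55% of replicates individually reaching it, limit read from the data; inconclusive means only one of the two criteria is met; inactive means neither criterion is met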
T_cruzi_growth-3: Trypanosoma cruzi proliferation inhibition | shares compounds with T_cruzi_growth-1 | T. cruzi beta-gal in NIH3T3, GalScreen luminescence, 90 h | inhibition, % at 2.09 µM | 5,600 tested, 21% active | AID 651740;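 active means mean inhibition above about 95%, with at least 55% of replicates also reaching it, limit read from the data; inconclusive means meets just one of the two conditions; inactive means meets neither condition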
NIH3T3_tox: kills mouse NIH/3T3 fibroblasts; NIH/3T3 viability, CellTiter-Glo ATP luminescence, 90 h; cytotoxicity (signal decrease), % at 8.35 µM; 5,600 tested, 14% active; AID 651742; shares compounds with T_cruzi_growth-1;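 active means mean signal decrease across replicates above about 35% based on untreated-well scatter, with enough replicates individually passing, limit read from the data; inconclusive means no rule stated though some were filed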
3T3_cytotox_2: kills mouse NIH/3T3 fibroblasts | shares compounds with T_cruzi_growth-1 | NIH/3T3 viability, CellTiter-Glo ATP luminescence, 90 h | inhibition, % at 24.9 µM | 5,600 tested, 56% active;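 active means mean loss of cell viability signal at or above a set limit, and enough replicates individually reaching it; inconclusive means meets only the mean limit or only the replicate share; inactive means meets neither condition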
Hits are given with their value; - = inactive; ? = inconclusive; . = no result shown; ! = not confirmed by another sample.

SMILES C_diff_growth T_cruzi_growth-1 T_cruzi_growth-2 T_cruzi_growth-3 NIH3T3_tox 3T3_cytotox_2
C[C@H]1CN([C@@H](C)CO)C(=O)c2cccc(NC(=O)NC3CCCCC3)c2O[C@@H]1CN(C)C(=O)Nc1cccc2ccccc12 - - . . . .
C[C@H](CO)N1C[C@H](C)[C@H](CN(C)CC2CC2)OCCCC[C@H](C)Oc2ccc(NC(=O)C3CCCCC3)cc2C1=O - . . . . .
CCCNC(=O)C[C@H]1C[C@@H]2c3cc(NC(=O)c4cccnc4)ccc3O[C@@H]2[C@@H](CO)O1 - - . . . .
O=C(NCC[C@@H]1CC[C@H](NS(=O)(=O)c2cccc(Cl)c2)[C@@H](CO)O1)c1cnccn1 - - . . . .
CCCNC(=O)N1C[C@H](C)[C@@H](OC)CN(C)C(=O)c2cc(NS(C)(=O)=O)ccc2OC[C@@H]1C - - . . . .
COc1ccc(-c2ccc([C@H]3[C@H](C#N)N(C(=O)c4cccnc4)[C@H]3CO)cc2)cc1 - 106.9 108.3 - - 30.8
Cc1ccc(S(=O)(=O)N(C)C[C@@H]2OCCCC[C@H](C)Oc3ccc(NS(=O)(=O)c4ccc(Cl)cc4)cc3C(=O)N([C@H](C)CO)C[C@@H]2C)cc1 - 108 . . . .
C[C@H](CO)N1C[C@H](C)[C@H](CN(C)Cc2cccc(O)c2)OCc2cn(nn2)CCCC1=O - ? - - - -
CC(C)CC#Cc1ccc2c(c1)O[C@@H](CN(C)S(=O)(=O)c1ccc(F)cc1)[C@H](C)CN([C@H](C)CO)S2(=O)=O - . . . . .
CCC(=O)Nc1ccc2c(c1)OC[C@@H](C)N(C(=O)CC1CC1)C[C@@H](C)[C@@H](OC)CN(C)C2=O - - . . . .
Cc1ccccc1-c1ccc([C@H]2[C@@H](CO)N3CCCCN(Cc4cccnc4)C[C@H]23)cc1 - 109 106 - 46 106
C[C@H]1CCCCO[C@@H](CN(C)C(=O)Nc2ccccc2)[C@@H](C)CN([C@@H](C)CO)C(=O)c2cc(NS(=O)(=O)c3ccc(Cl)cc3)ccc2O1 - 114 108 - - -
CCCC#Cc1ccc([C@H]2[C@@H](CO)N(C(C)=O)[C@H]2CN(C)C(=O)C2CC2)cc1 - . . . . .
C[C@@H]1CCCCO[C@H](CN(C)S(=O)(=O)c2ccc(Cl)cc2)[C@H](C)CN([C@@H](C)CO)C(=O)c2cc(NC(=O)Nc3cccc4ccccc34)ccc2O1 - 101 109 104 - -
C[C@@H]1CN([C@@H](C)CO)S(=O)(=O)c2ccc(Br)cc2O[C@H]1CN(C)Cc1ccccc1 - 99.4 - - - 104.5
CN1C(=O)c2cc(NC(=O)c3ccc(C(F)(F)F)cc3)ccc2OC[C@@H]2O[C@@H](CC(=O)NC3Cc4ccccc4C3)CC[C@@H]21 . - . . . .
C[C@H]1CCCCO[C@@H](CN(C)Cc2ccncc2)[C@@H](C)CN([C@@H](C)CO)C(=O)c2cc(NS(=O)(=O)c3cccs3)ccc2O1 - - . . . .
C[C@@H]1CN([C@H](C)CO)C(=O)Cc2cc(N(C)C)ccc2O[C@H]1CN(C)Cc1ccc(Cl)c(Cl)c1 . - . . . .
O=C(C1CCC1)N1CC[C@@H]2[C@H](CO)Nc3ccc(-c4cccc(F)c4)cc3[C@@H]21 - ? 106 - - 70
C[C@@H]1CCCCO[C@@H](CN(C)C(=O)Nc2ccccc2)[C@H](C)CN([C@@H](C)CO)C(=O)c2cc(NC(=O)Nc3ccc4c(c3)OCO4)ccc2O1 - - . . . .
CC(C)COC(=O)N(C)C[C@@H]1OCc2cnnn2CCCC(=O)N([C@H](C)CO)C[C@H]1C - 101! - - - -
O=C(Nc1cccc(F)c1)N1CCCCN2[C@H](C1)[C@H](c1ccc(-c3ccncc3)cc1)[C@@H]2CO - - . . . .
O=S(=O)(Cc1ccccc1)N1CCCCN2[C@H](CO)[C@H](c3ccc(-c4ccc(F)cc4)cc3)[C@H]2C1 - ? - 102 64 104
COc1ccc(CN(C)C[C@H]2OCCCC[C@H](C)Oc3ccc(NC(=O)C4CCCCC4)cc3C(=O)N([C@H](C)CO)C[C@@H]2C)cc1 - - . . . .
COc1ccc(NC(=O)N(C)C[C@H]2OCCCC[C@@H](C)Oc3ccc(NS(=O)(=O)c4cn(C)cn4)cc3C(=O)N([C@@H](C)CO)C[C@H]2C)cc1 - - . . . .
SMILES C_diff_growth T_cruzi_growth-1 T_cruzi_growth-2 T_cruzi_growth-3 NIH3T3_tox 3T3_cytotox_2
Cc1noc(C)c1NC(=O)Nc1ccc2c(c1)C(=O)N([C@@H](C)CO)C[C@H](C)[C@@H](CN(C)C(=O)Cc1ccccc1)OCCCC[C@@H](C)O2 - - . . . .
OC[C@H]1[C@@H](c2ccc(-c3cccc(F)c3)cc2)[C@@H]2CN(Cc3cncnc3)CCCCN12 - - . . . .
CN1C(=O)c2cc(NC(=O)c3ccccc3)ccc2OC[C@@H]2O[C@H](CC(=O)NC3CCCC3)CC[C@H]21 - - . . . .
COCC(=O)Nc1ccc2c(c1)[C@@H]1C[C@H](CC(=O)NCc3ccc(OC)cc3)O[C@@H](CO)[C@@H]1O2 - - . . . .
C/C=C/c1ccc2c(c1)O[C@H](CN(C)C(=O)Nc1ccc(C(F)(F)F)cc1)[C@@H](C)CN([C@H](C)CO)S2(=O)=O - ? 102 101 36 68
C[C@@H]1CCCCO[C@H](CN(C)C(=O)Cc2ccccc2)[C@H](C)CN([C@@H](C)CO)C(=O)c2cc(NC(=O)Nc3ccc(F)cc3)ccc2O1 - 99.9 103.1 - - -
COc1ccc(CN(C)C[C@H]2OCCCC[C@H](C)Oc3ccc(NC(=O)Nc4ccc(C(F)(F)F)cc4)cc3C(=O)N([C@H](C)CO)C[C@H]2C)cc1 - - . . . .
CO[C@H]1CC[C@@H]2CCN(C)C(=O)[C@@H](C)[C@@H](OC)CN(C)C(=O)c3cc(C#N)ccc3OC[C@@H]1O2 . - . . . .
CO[C@H]1CC[C@H]2CCOc3c(C#N)cccc3C(=O)N(C)C[C@H](C)C(=O)N(C)C[C@@H]1O2 . - . . . .
C[C@@H]1CCCCO[C@@H](CN(C)Cc2ccc(C(F)(F)F)cc2)[C@H](C)CN([C@@H](C)CO)C(=O)c2cc(NC(=O)Nc3cccc4ccccc34)ccc2O1 - 123 111 110 - -
COc1cccc(S(=O)(=O)N2CC3(CN(C(=O)Nc4cccc(F)c4)[C@@H](CO)c4[nH]c5cc(OC)ccc5c43)C2)c1 - . . . . .
CCCN(C)C[C@H]1Oc2cc(C#CC3CCCCC3)ccc2S(=O)(=O)N([C@@H](C)CO)C[C@@H]1C - - . . . .
C[C@H](CO)N1C[C@H](C)[C@@H](CN(C)C(=O)C2CCC2)Oc2ncc(-c3cccnc3)cc2C1=O - - . . . .
COc1ccc(NC(=O)Nc2ccc3c(c2)CC(=O)N([C@@H](C)CO)C[C@H](C)[C@H](CN(C)C(=O)Nc2ccccc2)O3)cc1 - . . . . .
C[C@@H]1CN([C@@H](C)CO)S(=O)(=O)c2ccc(C#Cc3ccccc3)cc2O[C@H]1CN(C)C(=O)Cc1ccccn1 - - . . . .
CC(C)CC#Cc1ccc2c(c1)O[C@H](CN(C)C(=O)c1cccc(F)c1)[C@@H](C)CN([C@@H](C)CO)S2(=O)=O - 126 99 102 - 106
C[C@H]1CN([C@@H](C)CO)S(=O)(=O)c2ccc(C3=CCCCC3)cc2O[C@@H]1CN(C)C(=O)c1ccccc1 - - . . . .
N#Cc1cccc(-c2ccc([C@H]3[C@H]4CN(C(=O)Nc5cccc(F)c5)CCCCN4[C@H]3CO)cc2)c1 - 122 110 - - -

Bioassay records deposited in PubChem BioAssay by Broad Institute.
